# Laboratory results reported in PubChem BioAssay.
# Values joined by “and” are separate entries in the source; they are usually repeats but may differ in a detail not shown here. Identical values can stand only once. Records with an inconclusive call do not appear. Active and inactive are the calls of the source.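 The calls were made as follows, unless noted: active = fitted half-maximal concentration within 10 nM to 100 µM, steepness 0.5 to 2, significant signal drop, low assay interference; inactive = the rest.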
# Assays:
# [1] = biological target: GTPase HRas (Homo sapiens) (UniProt P01112); experiment: Ras wt fluorescent GTP loading blockade – biochemical, wildtype, multiplex bead flow cytometry, dose response (AID 1335); conditions: bead-based flow cytometry, Bodipy-GTP binding to GST-Ras; at 100 µM (top of the series)
# GTPase HRas (Homo sapiens), sequence (P01112 whole entry, looked up): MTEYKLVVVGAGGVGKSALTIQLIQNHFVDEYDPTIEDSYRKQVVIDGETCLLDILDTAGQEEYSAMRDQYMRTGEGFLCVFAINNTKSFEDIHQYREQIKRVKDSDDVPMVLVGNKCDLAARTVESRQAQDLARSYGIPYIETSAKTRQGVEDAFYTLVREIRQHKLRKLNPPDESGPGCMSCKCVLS
# [2] = rapamycin-like changes in RPL19A-GFP expression – cell-based, S. cerevisiae, multiplex flow cytometry, primary screen (AID 1862; in the data active = percent of DMSO control GFP below about 86%;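 also: lower values mimic rapamycin by blocking the RPL19A rise seen in DMSO cells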); conditions: S. cerevisiae RPL19A-GFP strain, flow cytometry fluorescence, 3 h; at 10 µM; stronger effect = lower value
# [3] = TOR pathway GLN3 branch reporter MEP2-GFP changes – S. cerevisiae, multiplex flow cytometry, primary screen (AID 1867;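 active = GFP response, as percent of the DMSO control, above the screen-wide mean plus 3 SD, about 139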;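 also: median GFP channel fluorescence of barcode-gated MEP2-GFP cells measured by flow cytometry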); conditions: S. cerevisiae MEP2-GFP strain, 3 h, at 10 µM, stronger effect = higher value
# [4] = TOR pathway RTG branch CIT2 reporter changes – S. cerevisiae, GFP fusion, multiplex flow cytometry, primary screen (AID 1870;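 active = percent response above a set limit, the screen-wide mean plus 3 SD, cut at about 130% in these data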;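 also: barcoded CIT2-GFP strain pooled with four other GFP strains with rapamycin as positive control; median GFP fluorescence per well over plate mean of DMSO wells so 100% = DMSO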); conditions: S. cerevisiae CIT2-GFP expression, 3 h, at 10 µM, stronger effect = higher value
# [5] = TOR pathway LAP4-GFP level changes – S. cerevisiae, multiplex flow cytometry, primary screen (AID 1873;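 active = GFP signal, as percent of the solvent control, above the screen mean plus 3 SD, about 149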); conditions: S. cerevisiae LAP4-GFP expression, 3 h, at 10 µM, stronger effect = higher value
# [6] = yeast AGP1-GFP level changes, GLN3 branch – cell-based, multiplex flow cytometry, S. cerevisiae, primary screen (AID 1887;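 active = GFP signal above the screen-wide mean plus 3 SD, that is over about 124.5% of the solvent control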;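 also: AGP1-GFP fusion strain of S. cerevisiae within a five-strain barcoded multiplex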); conditions: 3 h, at 10 µM, stronger effect = higher value
# [7] = reduced mouse 2C T cell binding to pMHC/ICAM-1 vesicles – MLPCN validation set, flow cytometry, LFA-1/ICAM-1 modulator project, pilot screen (AID 2523;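 active = response below a set limit, under 55% cells CD8-positive and vesicle-bound, and CD8 cells' 90th-percentile brightness under 279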;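 as to vesicle binding response: mean PE anti-B7-1 fluorescence of CD8+ cells relative to row control; 100% = QL9-loaded vesicles with DMSO vehicle in the same plate row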); conditions: 2C mouse CD8+ T cells, at 7 µM, stronger effect = lower value; double positive events: measured here: CD8+/vesicle+ event percentage
# [8] = biological target: Integrin beta-1 (Homo sapiens) + Integrin alpha-4 (Homo sapiens) (UniProt P13612+P05556); experiment: alpha4beta1 integrin LIBS antibody binding reduction – U937 cells, HUTS-21 mAb, flow cytometry, validation set, VLA-4 allosteric modulator project, pilot screen (AID 2674;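 active = inhibition above 50%, about 3 SD of the validation set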;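 also: antibody binding induced by the VLA-4 ligand LDV present at three times its Kd; 0% = LDV ligand with antibody and no compound and 100% = antibody without LDV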); conditions: HUTS-21 LIBS mAb binding, at 6.7 µM, stronger effect = higher value
# Integrin beta-1 (Homo sapiens) + Integrin alpha-4 (Homo sapiens), sequence (P05556 whole entry, looked up): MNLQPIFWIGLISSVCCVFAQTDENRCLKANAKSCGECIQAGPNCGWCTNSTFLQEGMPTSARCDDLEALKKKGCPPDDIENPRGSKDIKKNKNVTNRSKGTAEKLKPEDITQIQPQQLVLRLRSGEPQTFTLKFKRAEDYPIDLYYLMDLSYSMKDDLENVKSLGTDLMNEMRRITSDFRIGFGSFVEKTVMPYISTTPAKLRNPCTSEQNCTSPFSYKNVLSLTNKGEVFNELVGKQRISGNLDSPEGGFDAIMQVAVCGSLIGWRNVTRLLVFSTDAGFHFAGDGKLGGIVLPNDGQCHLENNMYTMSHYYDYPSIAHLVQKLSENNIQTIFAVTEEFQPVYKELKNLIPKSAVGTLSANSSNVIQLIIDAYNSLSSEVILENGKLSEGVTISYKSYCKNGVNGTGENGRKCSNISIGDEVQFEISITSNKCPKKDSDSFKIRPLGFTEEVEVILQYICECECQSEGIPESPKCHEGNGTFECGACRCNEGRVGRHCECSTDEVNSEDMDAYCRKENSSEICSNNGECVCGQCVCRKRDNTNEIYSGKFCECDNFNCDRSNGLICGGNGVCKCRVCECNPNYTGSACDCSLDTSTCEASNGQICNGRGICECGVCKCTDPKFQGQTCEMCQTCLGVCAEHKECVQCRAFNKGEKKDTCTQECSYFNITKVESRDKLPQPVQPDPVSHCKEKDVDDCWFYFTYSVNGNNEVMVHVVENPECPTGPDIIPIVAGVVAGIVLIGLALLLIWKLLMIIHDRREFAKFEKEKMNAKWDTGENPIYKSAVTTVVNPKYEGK
# Integrin beta-1 (Homo sapiens) + Integrin alpha-4 (Homo sapiens), sequence (P13612 whole entry, looked up): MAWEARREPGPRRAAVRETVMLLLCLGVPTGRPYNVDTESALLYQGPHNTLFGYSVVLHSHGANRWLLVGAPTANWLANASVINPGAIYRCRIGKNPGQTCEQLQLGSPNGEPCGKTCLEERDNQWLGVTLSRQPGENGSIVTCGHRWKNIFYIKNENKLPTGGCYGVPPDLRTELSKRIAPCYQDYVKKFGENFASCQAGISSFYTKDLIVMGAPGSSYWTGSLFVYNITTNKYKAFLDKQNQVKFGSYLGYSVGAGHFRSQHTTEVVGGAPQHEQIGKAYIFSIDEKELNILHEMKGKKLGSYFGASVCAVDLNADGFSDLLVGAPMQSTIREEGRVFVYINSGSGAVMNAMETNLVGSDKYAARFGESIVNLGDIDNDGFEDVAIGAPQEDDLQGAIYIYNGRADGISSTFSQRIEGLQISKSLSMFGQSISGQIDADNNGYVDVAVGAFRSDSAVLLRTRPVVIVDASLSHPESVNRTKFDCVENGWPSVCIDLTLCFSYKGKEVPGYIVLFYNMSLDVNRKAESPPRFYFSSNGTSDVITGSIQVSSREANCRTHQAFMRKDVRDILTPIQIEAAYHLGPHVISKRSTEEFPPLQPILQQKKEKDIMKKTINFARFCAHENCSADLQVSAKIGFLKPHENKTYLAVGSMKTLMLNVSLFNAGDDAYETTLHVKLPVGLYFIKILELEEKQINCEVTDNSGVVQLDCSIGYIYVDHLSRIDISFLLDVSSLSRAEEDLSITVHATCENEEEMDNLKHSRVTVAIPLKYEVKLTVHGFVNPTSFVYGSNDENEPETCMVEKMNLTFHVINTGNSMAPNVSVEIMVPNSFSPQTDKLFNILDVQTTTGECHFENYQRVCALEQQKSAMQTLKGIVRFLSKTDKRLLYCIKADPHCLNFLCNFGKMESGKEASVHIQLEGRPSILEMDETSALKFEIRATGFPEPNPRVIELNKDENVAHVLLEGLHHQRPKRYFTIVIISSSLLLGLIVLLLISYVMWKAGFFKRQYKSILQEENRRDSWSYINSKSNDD
# [9] = calorie-restriction mimetic ROS inhibitors, yeast – validation compound set, pilot screen (AID 2706;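 active = superoxide response below 65% of plate, a cut near 3 SD across the whole screen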;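 also: yeast exposed to compound for one week at 30 degrees C before staining; 100% = mean of all compound wells on the same plate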); conditions: S. cerevisiae aging, superoxide DHE fluorescence; at 10 µM; stronger effect = lower value
# [10] = biological target: Beta-adrenergic receptor kinase 1 (Homo sapiens) (UniProt P25098); experiment: GRK2 binders displacing RNA aptamer, biochemical, validation, human GRK2, bead flow cytometry (AID 488806;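 active = aptamer binding inhibition above 30%, about 3 SD of noise from non-fluorescent compounds; inactive = inhibition at or below 30%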); conditions: bead-bound GRK2, FAM-aptamer displacement, at 10 µM, stronger effect = higher value
# Beta-adrenergic receptor kinase 1 (Homo sapiens), sequence (P25098 whole entry, looked up): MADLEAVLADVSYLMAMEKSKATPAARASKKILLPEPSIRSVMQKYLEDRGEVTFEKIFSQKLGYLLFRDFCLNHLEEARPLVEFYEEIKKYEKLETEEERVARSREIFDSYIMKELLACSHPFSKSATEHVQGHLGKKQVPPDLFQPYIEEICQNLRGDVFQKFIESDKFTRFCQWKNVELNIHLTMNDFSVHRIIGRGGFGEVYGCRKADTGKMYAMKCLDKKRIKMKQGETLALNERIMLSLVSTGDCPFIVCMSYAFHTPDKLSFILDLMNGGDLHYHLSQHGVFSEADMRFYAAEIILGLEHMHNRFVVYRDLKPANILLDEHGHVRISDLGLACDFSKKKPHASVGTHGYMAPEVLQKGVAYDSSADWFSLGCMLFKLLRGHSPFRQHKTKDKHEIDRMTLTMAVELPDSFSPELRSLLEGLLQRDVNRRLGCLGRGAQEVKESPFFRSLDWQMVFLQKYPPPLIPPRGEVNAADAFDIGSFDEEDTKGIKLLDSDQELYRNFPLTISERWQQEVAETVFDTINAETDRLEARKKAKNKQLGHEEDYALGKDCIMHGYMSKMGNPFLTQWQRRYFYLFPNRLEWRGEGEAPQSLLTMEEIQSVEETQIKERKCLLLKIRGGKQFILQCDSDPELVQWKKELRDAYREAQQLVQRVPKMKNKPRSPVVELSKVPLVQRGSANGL
# [11] = biological target: Beta-2 adrenergic receptor (Homo sapiens) (UniProt P07550); experiment: agonist-induced loss of surface beta2AR – cell-based, FAP fluorogen, flow cytometry, validation set, pilot screen (AID 504459;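 active = percent response above 42, roughly 3 SD of non-fluorescent test compounds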;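 also: agonist-driven loss of surface beta2AR via internalization measured by FAP dye flow cytometry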); conditions: Am2.2-beta2AR cells, at 10 µM, stronger effect = higher value
# [12] = biological target: AP-2 complex subunit beta (Homo sapiens) (UniProt P63010); experiment: beta-arrestin/AP2 interaction blockers – biochemical, validation set, GST-AP2 beads, flow cytometry, pilot screen (AID 504541;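 active = inhibition above 54%, about 3 SD of non-fluorescent compounds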;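 also: AP2 carries R879A mutation and is captured from E. coli lysate; bead-bound FITC arrestin peptide fluorescence measuring arrestin peptide binding to AP2; 0% = DMSO wells and 100% = excess unlabeled arrestin peptide control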); conditions: FITC arrestin peptide, at 10 µM, stronger effect = higher value
# AP-2 complex subunit beta (Homo sapiens), sequence (P63010 whole entry, looked up, one chain of several): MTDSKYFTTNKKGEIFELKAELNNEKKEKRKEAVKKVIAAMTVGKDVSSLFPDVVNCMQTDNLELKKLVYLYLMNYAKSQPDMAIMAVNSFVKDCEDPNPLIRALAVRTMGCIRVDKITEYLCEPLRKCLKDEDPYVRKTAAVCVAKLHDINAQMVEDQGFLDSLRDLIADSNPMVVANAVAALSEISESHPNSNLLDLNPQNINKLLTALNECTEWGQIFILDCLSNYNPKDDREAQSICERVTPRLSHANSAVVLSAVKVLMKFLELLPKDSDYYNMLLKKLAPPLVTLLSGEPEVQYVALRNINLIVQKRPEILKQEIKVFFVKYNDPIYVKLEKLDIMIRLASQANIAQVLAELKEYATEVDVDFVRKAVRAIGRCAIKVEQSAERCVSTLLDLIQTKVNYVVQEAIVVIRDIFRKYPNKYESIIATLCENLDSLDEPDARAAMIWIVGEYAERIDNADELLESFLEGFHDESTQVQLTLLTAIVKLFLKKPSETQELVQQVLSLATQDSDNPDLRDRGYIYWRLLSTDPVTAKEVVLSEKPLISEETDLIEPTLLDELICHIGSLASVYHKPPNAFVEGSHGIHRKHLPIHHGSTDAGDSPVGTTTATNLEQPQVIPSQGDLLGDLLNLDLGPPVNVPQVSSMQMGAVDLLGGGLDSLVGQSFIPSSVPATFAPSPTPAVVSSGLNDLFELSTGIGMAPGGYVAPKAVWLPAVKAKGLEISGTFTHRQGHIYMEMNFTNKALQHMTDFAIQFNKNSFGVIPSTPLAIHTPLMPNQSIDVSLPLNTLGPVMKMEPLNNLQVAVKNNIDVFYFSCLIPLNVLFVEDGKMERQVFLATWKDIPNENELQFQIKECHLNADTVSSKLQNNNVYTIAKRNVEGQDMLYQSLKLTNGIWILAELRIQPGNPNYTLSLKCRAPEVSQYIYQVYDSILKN
# [13] = cytosolic pH regulators acting via V-ATPase – S. cerevisiae, pHLuorin, HTS validation (AID 504600; in the data active = response above about 15%;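 also: plate controls were DMSO for no effect and reference compound for full effect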); conditions: V-ATPase proton transport, at 10 µM, stronger effect = higher value
# [14] = tested on: anti-desmoglein-3 scFv antibody binding to human DSG3; experiment: blockers of pathogenic pemphigus antibody–desmoglein-3 binding – biochemical, validation compound set, bead-based, flow cytometry, pilot screen (AID 588368;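 active = binding below the plate cutoff, the plate median minus 3 SD, with a reading above zero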;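 also: signal is the median channel fluorescence of bead-bound GFP antibody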); conditions: Protein G beads, DSG3-Fc, scFv-GFP binding, at 10 µM, stronger effect = lower value
# [15] = tested on: Botulinum neurotoxin type F light chain protease (Clostridium botulinum); experiment: Clostridium botulinum type F light chain protease inhibitors, microsphere substrate cleavage, validation (AID 588459; call rule not given here); conditions: multiplex microsphere protease substrate cleavage assay, flow cytometry; at 10 µM; stronger effect = higher value
# [16] = biological target: Botulinum neurotoxin type A (Clostridium botulinum) (UniProt P0DPI0); experiment: BoNT/A light chain protease inhibitors, biochemical, multiplex microsphere flow cytometry, validation set (AID 588460; call rule not given here); conditions: at 10 µM, stronger effect = higher value
# Botulinum neurotoxin type A (Clostridium botulinum), sequence (P0DPI0 whole entry, looked up): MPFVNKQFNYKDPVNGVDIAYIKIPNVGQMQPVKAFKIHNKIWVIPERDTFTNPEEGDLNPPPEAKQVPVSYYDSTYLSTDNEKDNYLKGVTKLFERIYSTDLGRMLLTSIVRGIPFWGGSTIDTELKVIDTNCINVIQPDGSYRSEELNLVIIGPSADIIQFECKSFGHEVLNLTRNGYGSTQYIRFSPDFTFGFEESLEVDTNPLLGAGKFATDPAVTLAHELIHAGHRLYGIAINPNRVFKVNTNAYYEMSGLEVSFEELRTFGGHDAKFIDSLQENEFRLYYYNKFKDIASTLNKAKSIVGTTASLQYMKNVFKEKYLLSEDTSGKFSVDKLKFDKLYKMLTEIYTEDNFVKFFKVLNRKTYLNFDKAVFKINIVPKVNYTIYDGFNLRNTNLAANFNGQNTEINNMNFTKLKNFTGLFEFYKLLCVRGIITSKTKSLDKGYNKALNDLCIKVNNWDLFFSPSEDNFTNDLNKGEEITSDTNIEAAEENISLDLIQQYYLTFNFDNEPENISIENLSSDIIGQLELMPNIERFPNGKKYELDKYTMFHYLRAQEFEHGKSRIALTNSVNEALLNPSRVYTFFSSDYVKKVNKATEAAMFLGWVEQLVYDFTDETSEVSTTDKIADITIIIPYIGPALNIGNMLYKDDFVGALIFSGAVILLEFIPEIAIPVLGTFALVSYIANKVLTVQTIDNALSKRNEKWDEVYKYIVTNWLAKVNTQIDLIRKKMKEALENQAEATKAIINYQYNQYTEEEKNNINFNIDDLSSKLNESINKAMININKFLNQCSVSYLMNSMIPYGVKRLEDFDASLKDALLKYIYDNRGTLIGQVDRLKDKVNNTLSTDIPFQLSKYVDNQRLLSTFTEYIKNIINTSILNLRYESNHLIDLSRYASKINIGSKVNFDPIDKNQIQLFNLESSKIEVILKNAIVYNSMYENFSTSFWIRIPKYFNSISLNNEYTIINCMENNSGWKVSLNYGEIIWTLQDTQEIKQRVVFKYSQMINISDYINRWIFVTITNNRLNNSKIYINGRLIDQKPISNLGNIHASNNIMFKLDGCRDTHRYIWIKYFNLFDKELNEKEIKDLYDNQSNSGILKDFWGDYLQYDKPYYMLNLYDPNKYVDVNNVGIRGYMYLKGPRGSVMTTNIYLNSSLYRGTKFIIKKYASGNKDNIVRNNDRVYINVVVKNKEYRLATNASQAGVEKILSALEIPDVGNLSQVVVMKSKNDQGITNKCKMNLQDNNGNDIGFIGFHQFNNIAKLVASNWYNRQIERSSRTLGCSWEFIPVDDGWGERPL
# [17] = biological target: Lethal factor (Bacillus anthracis) (UniProt P15917); experiment: Bacillus anthracis lethal factor inhibition, microsphere flow cytometry protease assay, validation at 10 µM (AID 588461; call rule not given here); conditions: multiplex microsphere protease cleavage assay, stronger effect = higher value
# [18] = Nile Red efflux blockade in pump-expressing yeast – validation compound set, multiplex, phenotypic, pilot screen (AID 588506;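 active = efflux inhibition above 0.42, the validation set average plus 4 SD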;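 also: Nile Red retained in cells so higher fluorescence means more efflux inhibition; 0 = negative control wells and 1 = enniatin B 25 µM full block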); conditions: S. cerevisiae pump-expressing triplex, Nile Red efflux flow cytometry; at 10 µM; stronger effect = higher value
# [19] = biological target: ATP-binding cassette sub-family B member 6 (Homo sapiens) (UniProt Q9NP58); experiment: blockers of ABCB6-driven porphyrin uptake – K562-ABCB6 cells, flow cytometry, validation set, pilot screen (AID 588550;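 active = inhibition above the screen-wide mean plus 3 SD, about 51%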;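 also: 0% = DMSO wells and 100% = benzethonium chloride 70 µM positive control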); conditions: K562-ABCB6 porphyrin accumulation, 1 h, at 10 µM, stronger effect = higher value
# [20] = AML differentiation inducers, ER-HoxA9 marrow cells – cell-based, GFP/MAC1 double positive, flow cytometry, validation set, primary screen (AID 588685;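 active = differentiation response of at least 50%, scaled between solvent and reference control, from cells with both markers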;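 also: compound exposure lasts four days before antibody staining and flow analysis; 0% = DMSO wells and 100% = 5 µM fulvestrant positive control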); conditions: stronger effect = higher value
smiles,measurement,setting,value
O=C(O)c1cn(Cc2ccc(Cl)cc2)c2ccccc12,"GTP binding, percent of control",[1],89.3%
COc1ccc(-c2cc(=NCCCCCC(=O)O)c3cc(C)ccc3o2)cc1,"GTP binding, percent of control",[1],66.2%
CCn1nc(/C=C/c2ccccc2)nc2c(=O)n(C)c(=O)nc1-2,"GTP binding, percent of control",[1],76.7%
Cc1nc2c(=O)n(C)c(=O)nc-2n(C)n1,"GTP binding, percent of control",[1],98.5%
O=C(O)c1cn(Cc2ccc(Br)cc2)c2ccccc12,"GTP binding, percent of control",[1],104%
CN(C)c1ccc(/C=C/C=C2/C(=O)NC(=O)N(c3ccccc3)C2=O)cc1,"GTP binding, percent of control",[1],81.4%
COCCCn1c(N)c(C(=O)Nc2sc3c(c2C(=O)OC)CCCC3)c2nc3ccccc3nc21,"GTP binding, percent of control",[1],51.7%
Cc1ccc(C)c(OCCCn2cc(C(=O)O)c3ccccc32)c1,"GTP binding, percent of control",[1],88.6%
CCOCCCn1c(N)c(C(=O)Nc2sc3c(c2C(=O)OC)CCCC3)c2nc3ccccc3nc21,"GTP binding, percent of control",[1],122%
CCCCN1C(=O)/C(=C\c2ccco2)C(=O)N(CCc2ccccc2)C1=O,"GTP binding, percent of control",[1],131%
CCOc1ccc(C2SCC(=O)Nc3c2c(C)nn3C2CCOC(C)(C)C2)cc1 (stereo not given),"GTP binding, percent of control",[1],150%
CCOC(=O)c1c(NC(=O)c2c(N)n(CCCOC)c3nc4ccccc4nc23)sc2c1CCCC2,"GTP binding, percent of control",[1],144%
C[C@]12CC[C@@H](O)C[C@@H]1CC[C@@H]1[C@@H]2CC[C@]2(C)[C@@H](O)CC[C@@H]12,percent of DMSO control GFP,[2],95.4% (inactive)
same,GFP response vs DMSO,[3],107% (inactive)
same,percent response of DMSO control,[4],83% (inactive)
same,GFP response vs DMSO,[5],150% (active)
same,"GFP response, % of DMSO",[6],106% (inactive)
same,double positive events,[7],58.5%
same,vesicle binding response,[7],122% (inactive)
same,inhibition,[8],-7.79% (inactive)
same,superoxide response (% of plate),[9],98% (inactive)
same,aptamer binding inhibition,[10],3% (inactive)
same,response,[11],0.4% (inactive)
same,inhibition,[12],-7.18% (inactive)
same,response,[13],2.4% (inactive)
same,binding (% of control),[14],103% (inactive)
same,inhibition,[15],1.2% (inactive)
same,inhibition,[16],0.9% (inactive)
same,inhibition,[17],3.5% (inactive)
same,efflux inhibition (fraction of control),[18],0.08 (inactive)
same,inhibition,[19],7% (inactive)
same,differentiation response,[20],-13.3% (inactive)
Cc1cc(OCCCn2cc(C(=O)O)c3ccccc32)ccc1Cl,"GTP binding, percent of control",[1],83.9%
C[C@H](O)[C@H]1CC[C@H]2[C@@H]3CCC4=CC(=O)CC[C@]4(C)[C@H]3CC[C@]12C,percent of DMSO control GFP,[2],98.9% (inactive)
same,GFP response vs DMSO,[3],103% (inactive)
same,percent response of DMSO control,[4],91.3% (inactive)
same,GFP response vs DMSO,[5],126% (inactive)
same,"GFP response, % of DMSO",[6],89.6% (inactive)
same,double positive events,[7],61%
same,vesicle binding response,[7],104% (inactive)
same,inhibition,[8],11% (inactive)
same,superoxide response (% of plate),[9],106% (inactive)
same,aptamer binding inhibition,[10],0% (inactive)
same,response,[11],-3.16% (inactive)
same,inhibition,[12],-3.68% (inactive)
same,response,[13],-6.77% (inactive)
same,binding (% of control),[14],102% (inactive)
same,inhibition,[15],-0.6% (inactive)
same,inhibition,[16],0.2% (inactive)
same,inhibition,[17],2.8% (inactive)
same,efflux inhibition (fraction of control),[18],-0.17 (inactive)
same,inhibition,[19],9% (inactive)
same,differentiation response,[20],-4.57% (inactive)
Cc1sc(-n2c(C)cc(C=C3C(=O)NC(=O)NC3=O)c2C)c(C#N)c1C,"GTP binding, percent of control",[1],68.9%
O=C1CN=C(c2ccccc2)c2cc(Br)ccc2N1Cc1cc(=O)n2ccccc2n1,"GTP binding, percent of control",[1],64.5%
O=c1[nH]c(=S)[nH]c(O)c1N=Nc1cc2c(cc1[N+](=O)[O-])OCO2,"GTP binding, percent of control",[1],66.6%
CC(Oc1ccc(-c2ccccc2)cc1)C(=O)O (stereo not given),"GTP binding, percent of control",[1],172%
O=C(O)c1cn(Cc2ccccc2F)c2ccccc12,"GTP binding, percent of control",[1],106%
O=C1NC(=S)N(Cc2ccco2)C(=O)/C1=C\c1cccs1,"GTP binding, percent of control",[1],95.1%
Cc1ccccc1OCCCn1cc(C(=O)O)c2ccccc21,"GTP binding, percent of control",[1],92.4%
Cc1ccc(-n2c(O)c(/C=N/c3ncc(Br)cc3Br)c(=O)[nH]c2=O)cc1,"GTP binding, percent of control",[1],116%
O=C(O)c1cn(Cc2ccccc2Cl)c2ccccc12,"GTP binding, percent of control",[1],82.2%
CC1(C)CC(n2[nH]c(=O)c3c2NC(=O)CSC3c2ccccc2)CCO1 (stereo not given),"GTP binding, percent of control",[1],86.2%
C#C[C@]1(O)CC[C@H]2[C@@H]3CCC4=CC(=O)CC[C@]4(C)[C@H]3CC[C@@]21C,percent of DMSO control GFP,[2],88.7% (inactive)
same,GFP response vs DMSO,[3],140% (active)
same,percent response of DMSO control,[4],106% (inactive)
same,GFP response vs DMSO,[5],80.9% (inactive)
same,"GFP response, % of DMSO",[6],87.7% (inactive)
same,double positive events,[7],64.1%
same,vesicle binding response,[7],255% (inactive)
same,inhibition,[8],3.55% (inactive)
same,superoxide response (% of plate),[9],97.8% (inactive)
same,aptamer binding inhibition,[10],1% (inactive)
same,response,[11],-8% (inactive)
same,inhibition,[12],14.2% (inactive)
same,response,[13],-3.36% (inactive)
same,binding (% of control),[14],102% (inactive)
same,inhibition,[15],2.5% (inactive)
same,inhibition,[16],-0.5% (inactive)
same,inhibition,[17],-1.2% (inactive)
same,efflux inhibition (fraction of control),[18],0.3 (inactive)
same,inhibition,[19],9% (inactive)
same,differentiation response,[20],-0.82% (inactive)
CN1C(=O)N(C)C(=O)C2(Cc3c(ccc4ccccc34)N(C)C2)C1=O,"GTP binding, percent of control",[1],82.6%
CCN(CC)c1ccc(/C=N/c2sc3c(c2C#N)C2CCN3CC2)c(O)c1,"GTP binding, percent of control",[1],104%
CC[C@@H]1C(=O)OC[C@@H]1Cc1cncn1C,percent of DMSO control GFP,[2],89.8% (inactive)
same,GFP response vs DMSO,[3],144% (active)
same,percent response of DMSO control,[4],112% (inactive)
same,GFP response vs DMSO,[5],88% (inactive)
same,"GFP response, % of DMSO",[6],86.3% (inactive)
same,double positive events,[7],65.5% and 68.4%
same,vesicle binding response,[7],171% (inactive) and 339% (inactive)
same,inhibition,[8],13.2% (inactive) and 5.49% (inactive)
same,superoxide response (% of plate),[9],82.6% (inactive) and 106% (inactive)
same,aptamer binding inhibition,[10],7% (inactive) and 4% (inactive)
same,response,[11],1.92% (inactive) and 3.7% (inactive)
same,inhibition,[12],14.2% (inactive) and -5.27% (inactive)
same,response,[13],-2.39% (inactive) and 0.38% (inactive)
same,binding (% of control),[14],104% (inactive) and 95.6% (inactive)
same,inhibition,[15],-1.2% (inactive) and -3.1% (inactive)
same,inhibition,[16],-0.7% (inactive) and 0.7% (inactive)
same,inhibition,[17],-1.2% (inactive) and 7% (inactive)
same,efflux inhibition (fraction of control),[18],0.16 (inactive) and 0.05 (inactive)
same,inhibition,[19],3% (inactive) and 12% (inactive)
same,differentiation response,[20],14.7% (inactive) and 20.5% (inactive)
